The record followed here is PubChem BioAssay (NCATS).

“And” between values parts separate entries of the source, which are not always exact repeats. Equal values may be shown once. Inconclusive results are not listed. Unmarked numbers belong to inactive results. The source made the active and inactive calls. Calls come from the whole dose curve; as a rule, active = well fitted curve in the direction sought with a large enough effect; inconclusive = small, poorly fitted or top-dose-only effect, or another doubt; inactive = no such curve, though single readings can be large; an effect the other way counts as inactive or inconclusive.

Experiment [1] deals with Cellular tumor antigen p53 (Homo sapiens) (UniProt P04637). Description: Primary qHTS for small molecule compounds that upregulate eGFP-tagged delta133p53alpha (in N-terminal) cells. (AID 2060322).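 For activation: cells pre-induced with doxycycline then dosed without doxycycline; series mostly up to about 56 µM; 0% = DMSO vehicle and 100% = reference activator.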 Note: nearly all actives have a fitted effect of over 75% in size. Note: potency is the fitted concentration of half-maximal effect. Particulars: NCI-H358 eGFP-delta133p53alpha fluorescence, 24 h; activation: hits give high values. The gist of the method: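 NCI-H358 cells pre-induced 24 h with 10 ng/ml doxycycline for eGFP-delta133p53alpha, plated dox-free and exposed 24 h at 37C to titrated compounds. Fixed, Hoechst-stained; gated GFP peak intensity by laser scanning cytometry, normalized to DMSO (0%) and 57.5 uM 5-azacytidine (100%).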
Sequence of Cellular tumor antigen p53 (Homo sapiens) (P04637 whole entry, looked up): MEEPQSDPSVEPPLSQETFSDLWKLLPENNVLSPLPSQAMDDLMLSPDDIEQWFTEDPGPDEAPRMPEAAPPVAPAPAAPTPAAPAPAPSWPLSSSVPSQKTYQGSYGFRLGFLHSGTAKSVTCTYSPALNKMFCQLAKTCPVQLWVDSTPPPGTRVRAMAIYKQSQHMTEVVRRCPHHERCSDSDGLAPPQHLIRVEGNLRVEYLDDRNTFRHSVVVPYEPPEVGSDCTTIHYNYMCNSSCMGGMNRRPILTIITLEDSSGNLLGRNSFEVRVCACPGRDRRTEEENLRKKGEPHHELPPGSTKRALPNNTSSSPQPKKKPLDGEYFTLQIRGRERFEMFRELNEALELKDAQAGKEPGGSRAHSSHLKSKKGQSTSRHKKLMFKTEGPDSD

Experiment [2] concerns the target Aldehyde dehydrogenase, mitochondrial (Homo sapiens) (UniProt P05091). Briefly: qHTS for Inhibitors of the Aldehyde Dehydrogenase Family (ALDH2) Primary screen (AID 2061308).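 Note: plate controls were vehicle for no effect and reference inhibitor for full effect; nearly all actives have a fitted effect of over 55% in size.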
Experiment [3] addresses Retinaldehyde dehydrogenase 3 (Homo sapiens) (UniProt P47895). Description: qHTS for Inhibitors of the Aldehyde Dehydrogenase Family (ALDH1A3) Primary screen (AID 2061315). Note: potency is the fitted concentration of half-maximal effect.
The nature of experiment [4]: BET inhibitor-based combinations targeting novel dependencies in MECOM-rearranged (r) AML: SET-2 cell line (AID 2202231).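 For viability: plate controls were DMSO treated cells for no effect and wells without cells for full effect.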 Note: nearly all actives have a fitted effect of over 35% in size. Note: potency is the fitted concentration of half-maximal effect. Conditions: SET-2 AML cells viability, CellTiter-Glo luminescence, 48 h; viability: hits give low values, concentration not given here. The essentials: (§1)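 Cells were plated at 500 per well and exposed to an 11-point dose series of each drug for 48 hr. Viability was measured by CellTiter-Glo luminescence, normalized to DMSO and empty-well controls, and summarized as AUC and per-cell-line Z-AUC.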

The nature of experiment [5]: BET inhibitor-based combinations targeting novel dependencies in MECOM-rearranged (r) AML: OCI-AML3 cell line (AID 2202232). Note: nearly all actives have a fitted effect of over 35% in size. Note: potency is the fitted concentration of half-maximal effect. Particulars: Potency: OCI-AML3 viability. The essentials:
as §1

The nature of experiment [6]: BET inhibitor-based combinations targeting novel dependencies in MECOM-rearranged (r) AML: HNT-34 cell line (AID 2202234). Note: nearly all actives have a fitted effect of over 35% in size. Note: potency is the fitted concentration of half-maximal effect. The gist of the method: (§2)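 Activity is given as area under the curve and as Z-AUC, mean-centred within each cell line. It comes from 11-point dose curves normalized to DMSO and empty wells. CellTiter-Glo luminescence was read after 48 hr drug exposure of 500 cells/well.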

Experiment [7] in a line: BET inhibitor-based combinations targeting novel dependencies in MECOM-rearranged (r) AML: AML-191 cell line (AID 2202236; note: nearly all actives have a fitted effect of over 35% in size; note: potency is the fitted concentration of half-maximal effect). The essentials: as §1
Experiment [8] can be described thus: BET inhibitor-based combinations targeting novel dependencies in MECOM-rearranged (r) AML: AML-194 cell line (AID 2202237; note: nearly all actives have a fitted effect of over 40% in size; note: potency is the fitted concentration of half-maximal effect). The essentials:
as §1

Experiment [9] deals with Retinaldehyde dehydrogenase 3 (Homo sapiens) (UniProt P47895). Description: qHTS for Inhibitors of the Aldehyde Dehydrogenase Family (ALDH1A3) Validation screen (AID 2061312). Note: potency is the fitted concentration of half-maximal effect; nearly all actives have a fitted effect of over 45% in size.
Experiment [10] can be described thus: BET inhibitor-based combinations targeting novel dependencies in MECOM-rearranged (r) AML: MV-4-11 cell line (AID 2202233). Note: nearly all actives have a fitted effect of over 45% in size. Note: potency is the fitted concentration of half-maximal effect. The essentials: as §2
Experiment [11] is described as follows: BET inhibitor-based combinations targeting novel dependencies in MECOM-rearranged (r) AML: UCSD-AML1 cell line (AID 2202235). Note: nearly all actives have a fitted effect of over 40% in size. Note: potency is the fitted concentration of half-maximal effect. The essentials: as §2

For `CN1C[C@@H]2CN(c3ccc(-c4ccccc4)nn3)C[C@@H]2C1`, in [1], the activation is 14.3%. For the same compound, the Potency entry in [2] and in [3] was “inactive” each time.

For `O=C(O)CNC(=O)c1c(O)c2ccccc2n(Cc2ccccc2)c1=O`, the activation in experiment [1] was -9.57% and 9.82%. Besides, the Potency result in experiment [2], in [3], in experiment [5], in [6], in [7] and in [8] was “inactive” throughout. For the same compound, the viability in [4] is 107%.

Take `CNc1ccc2oc(C[C@H]3O[C@@]4(CC[C@H]3C)O[C@H](C(C)C(=O)c3ccc[nH]3)[C@H](C)C[C@H]4C)nc2c1C(=O)O` (stereo partly specified): the results for the Potency in [1], in [9] and in [3] were 19 µM (active), 14.1 µM (active) and 11.2 µM (active), respectively.

In the case of `CC1(N2CCC(n3c([C@@H]4CCCNC4)nc4ccccc43)CC2)CCCCCCC1`, the activation in [1] is 44.9% and 4.3%. In addition, the Potency result in experiment [2] and in experiment [3] was “inactive” each time. The Potency in experiment [10] is 16.6 µM (active); in experiment [6], 20.9 µM (active); in experiment [8], 26.3 µM (active).

As to `Cc1sc2c(c1C)C(c1ccc(Cl)cc1)=NC(CC(N)=O)c1nnc(C)n1-2` (stereo unspecified), the activation in [1] is -1.12%. Besides, the Potency in experiment [4] was 0.263 µM (active); in [10], 0.0661 µM (active); in [6], 0.148 µM (active).

As to `O=C(O)CCCc1ccc(N(CCCl)CCCl)cc1`, the activation in experiment [1] is 7.53% and 20.9%. Moreover, the Potency result in experiment [10] is “inactive”. The Potency in experiment [11] was 2.95 µM (active).

As for `CCCC[N+]1(C)[C@H]2CC(OC(=O)[C@H](CO)c3ccccc3)C[C@H]1[C@H]1O[C@H]12` (stereo partly specified), the activation in experiment [1] is -13.2%. Further, the viability in experiment [4] is 109%. Besides, the Potency result in experiment [5], in [10], in experiment [6], in experiment [11] and in experiment [7] was “inactive” in each case.

Consider `N[C@@H](Cc1ccc(N(CCCl)CCCl)cc1)C(=O)O`, for which, in experiment [1], the activation is 29.4%. In addition, the Potency was 4.68 µM (active) in experiment [4], 1.48 µM (active) in experiment [10] and 2.95 µM (active) in [11].

With `CN[C@@H]1Cc2cccc3[nH]c(=O)n(c23)C1`, the activation in experiment [1] was 31.7%. Besides, the viability in [4] was 120%. Moreover, the Potency entry in experiment [10], in [11], in experiment [7] and in experiment [8] was “inactive” each time.

For the compound `c1ccc2c(CN3CCNCC3)cccc2c1`, the activation in [1] was 12.1%. The viability in [4] is 115%. Also, the Potency result in experiment [10], in [11], in experiment [7] and in experiment [8] was “inactive” throughout.

Consider `CCOC(=O)c1c(C(C#N)=CN)c2ccc(Cl)c(Cl)c2n1C`, for which, in experiment [1], the activation was -1.37%. Moreover, the Potency result in experiment [5], in experiment [6] and in experiment [8] was “inactive” in each case.

As to `COC1(CS(=O)c2ccccc2)CCN(CCc2c[nH]c3ccc(F)cc23)CC1` (stereo unspecified), the activation in experiment [1] was -25%. In addition, the viability in experiment [4] was 110%. In addition, the Potency in experiment [5] was 14.8 µM (active). The Potency result in experiment [11] and in experiment [8] was “inactive” each time.

Regarding `Fc1ccc(C(OCCN2CCN(CCCc3ccccc3)CC2)c2ccc(F)cc2)cc1`, in experiment [1], the activation was 0.57% and -55.2%. The Potency in [4] was 23.5 µM (active); in experiment [5], 29.5 µM (active); in experiment [10], 10.5 µM (active); in [11] it was 26.3 µM (active); in experiment [7], 18.6 µM (active); in [8], 23.5 µM (active).

As for `COc1ccc(C(=O)c2c(C)n(CCN3CCOCC3)c3cc(I)ccc23)cc1`, the activation in [1] was 27.2%. The Potency is 13.2 µM (active) in experiment [4]; 9.34 µM (active) in experiment [5]; 8.33 µM (active) in experiment [10]; 6.61 µM (active) in experiment [7]; 9.34 µM (active) in experiment [8]. The Potency entry in experiment [11] is “inactive”.

Turning to `COC[C@@H](NC(C)=O)C(=O)NCc1ccccc1`, the activation in experiment [1] is -5.83%. The viability in [4] was 112%. Besides, the Potency result in experiment [5], in experiment [11], in [7] and in experiment [8] was “inactive” throughout.

On to `O=c1[nH]c2ccccc2n1C1CCN(Cc2ccc(-c3[nH]c4cc5ncnc5cc4nc3-c3ccccc3)cc2)CC1`, for which, in experiment [1], the activation is 5.59%. Besides, in experiment [4], the viability is 104%. Besides, the Potency in experiment [10] is 14.8 µM (active); in experiment [8], 20.9 µM (active).

For the compound `N=c1c2c(-c3ccccc3)c(-c3ccccc3)n(Cc3ccccc3)c2ncn1C1CCC(O)CC1` (stereo unspecified), the activation in [1] is 11.7%. The Potency in experiment [4] was 1.32 µM (active); in experiment [10], 0.742 µM (active); in [6] it was 2.63 µM (active); in experiment [11] it was 1.32 µM (active); in experiment [7], 2.63 µM (active).

For `CN1[C@H]2CC(O)C[C@H]1[C@H]1O[C@H]12` (stereo partly specified), the activation in experiment [1] is -21%. Also, the viability in experiment [4] is 118%. For the same compound, the Potency entry in experiment [5], in experiment [10], in [11], in [7] and in experiment [8] was “inactive” throughout.

`CCC(C)/C=C(C)/C=C/C1=CC2=C(Cl)C(=O)C(C)(OC(C)=O)C(=O)C2=CO1` (stereo unspecified): the activation in experiment [1] was -16%. Besides, the Potency result in experiment [3] was “inactive”.

`C[C@]12Cc3cn[nH]c3C[C@@H]1CC[C@@H]1[C@@H]2CC[C@@]2(C)[C@H]1CC[C@]2(C)O`: the activation in experiment [1] was -21.8%. Further, in experiment [10], the Potency is 0.742 µM (active). Moreover, the Potency result in experiment [7] and in experiment [8] was “inactive” each time.

Turning to `CN(C)CCN(C)CCc1ccc(Cl)c(Cl)c1`, the activation in experiment [1] was 12%. In experiment [4], the viability is 103%. Also, the Potency result in experiment [5], in experiment [10], in experiment [6], in experiment [11] and in [8] was “inactive” each time.

For the compound `CN1C(=O)[C@]23CC4C(C)(C)[C@@]5(C[C@@]41CN2CC[C@@]3(C)O)C(=O)Nc1c5ccc2c1OC=CC(C)(C)O2` (stereo partly specified), the activation in experiment [1] is -19.1%. Besides, the Potency entry in [3] is “inactive”.
